Experiment [1] is described as follows: compound effects on lung adenocarcinoma cell viability – A549, calcein-AM fluorescence, 48 h, basal, profiling panel (AID 1162). Further: test concentration not given here. To be noted: higher = more signal.
A short description of experiment [2]: compound effects on differentiated 3T3-L1 adipocyte viability – cell-based, 3T3-L1 adipocytes, calcein-AM fluorescence, 48 h, basal, profiling panel (AID 1163). Further: test concentration not given here. The conditions noted are these: 3T3-L1 adipocytes viability, higher = more signal.
Experiment [3] is described as follows: compound effects on hepatocellular carcinoma cell viability – HepG2, calcein-AM fluorescence, 48 h, basal, profiling panel (AID 1164). Further: test concentration not given here. To be noted: higher = more signal.
Experiment [4] can be described thus: compound effects on multiple myeloma cell viability – MM1S, calcein-AM fluorescence, 48 h, basal, profiling panel (AID 1165).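 Further: viability of MM1S multiple myeloma cells under basal unstimulated conditions; test concentration not given here.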 To be noted: higher = more signal.
The nature of experiment [5]: calcein-AM signal in unstimulated myeloma cells – cell-based, calcein-AM fluorescence, 48 h, PK04 Diversity Set, profiling panel (AID 1166).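 Further: cells grown under basal conditions without added stimulus; test concentration not given here.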 To be noted: RPMI8226 myeloma viability, higher = more signal.
Experiment [6] can be described thus: JC-1 mitochondrial signal, unstimulated HepG2 cells – cell-based, JC-1 fluorescence, 24 h, 100 nL compound, profiling panel (AID 1167). Further: test concentration not given here. The conditions noted are these: HepG2 mitochondrial potential, higher = more signal.
Experiment [7] can be described thus: JC-1 mitochondrial signal, unstimulated adipocytes – cell-based, JC-1 fluorescence, 3T3-L1 adipocytes, 24 h, 100 nL compound, profiling panel (AID 1168). Further: test concentration not given here. To be noted: JC-1 mitochondrial fluorescence, higher = more signal, called active from +8 up or from −8 down.
The nature of experiment [8]: JC-1 mitochondrial signal, unstimulated myeloma cells – cell-based, JC-1 fluorescence, RPMI8226, 24 h, 100 nL compound, profiling panel (AID 1169). Further: test concentration not given here. To be noted: JC-1 mitochondrial potential fluorescence, higher = more signal.
A short description of experiment [9]: JC-1 mitochondrial signal, unstimulated MM1S myeloma – cell-based, JC-1 fluorescence, 24 h, 100 nL compound, profiling panel (AID 1170). Further: test concentration not given here. The conditions noted are these: MM1S mitochondrial potential, higher = more signal.
Experiment [10] in a line: resazurin metabolic signal in A549 cells – cell-based, resazurin fluorescence, 24 h, PK04 Diversity Set, profiling panel (AID 1171). Further: test concentration not given here. To be noted: A549 viability, higher = more signal, called active from +8 up or from −8 down. Background: Resazurin is reduced to fluorescent resorufin, in cell work by metabolically active cells.
Experiment [11] is described as follows: resazurin metabolic signal in HepG2 cells – cell-based, resazurin fluorescence, 24 h, PK04 Diversity Set, profiling panel (AID 1172). Further: test concentration not given here. To be noted: HepG2 viability, higher = more signal.
Experiment [12] is described as follows: budding yeast growth changes without added modifier – OD600, strain BY4716, 24 h, basal condition, primary screen (AID 1173). The conditions noted are these: S. cerevisiae BY4716 growth, OD600, 24 h; higher = more signal, called active from +8 up or from −8 down.
A short description of experiment [13]: viability profiling in MM1S myeloma cells – cell-based, resazurin fluorescence, basal, 24 h, PK04 Diversity Set, profiling panel (AID 1174). Further: test concentration not given here. The conditions noted are these: higher = more signal, called active from +8 up or from −8 down.
Experiment [14] concerns the target Dihydroorotate dehydrogenase (quinone), mitochondrial (Plasmodium falciparum (isolate 3D7)) (UniProt Q08210). As to the kind of experiment: inhibition of P. falciparum DHODH – biochemical, C-terminal His tag, absorbance 600 nm, primary screen (AID 1175).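 Further: recombinant parasite enzyme with a five histidine tag at its C terminus; test concentration not given here.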 To be noted: PfDHODH enzyme, DCIP absorbance 600 nm; higher = more signal, called active from +8 up or from −8 down.

The nature of experiment [15]: inhibition of PAO1 biofilm formation – strain PAO1, LB-PBS medium, absorbance 600 nm, primary screen (AID 1176). Further: test concentration not given here. To be noted: P. aeruginosa PAO1 growth/biofilm, A600, 12 h; higher = more signal.
Experiment [16] in a line: growth modulation of vineyard yeast isolate – strain RM11-1a, OD600, basal, 24 h, primary screen (AID 1177).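 Further: cultures grown under basal conditions with no added stressor; test concentration not given here.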 To be noted: S. cerevisiae RM11-1a growth, OD600, 24 h; higher = more signal, called active from +8 up or from −8 down.
Experiment [17] in a line: growth of efflux-deficient E. coli DRC39 – strain DRC39, OD650, 24 h, E. coli filamentation inducers, primary screen (AID 1178).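 Further: growth measured as culture turbidity by optical density at 650 nm; test concentration not given here.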 The conditions noted are these: E. coli DRC39 acrAB, higher = more signal, called active from +8 up or from −8 down.
A short description of experiment [18]: growth of efflux-deficient E. coli DRC39 – strain DRC39, OD650, 48 h, E. coli filamentation inducers, primary screen (AID 1179).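 Further: screen aims at cell division blockers that make cells filament.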 To be noted: E. coli DRC39 delta-acrAB growth, higher = more signal, called active from +8 up or from −8 down.
Experiment [19] is described as follows: viability profiling in RPMI8226 myeloma cells – cell-based, resazurin fluorescence, basal, 24 h, PK04 Diversity Set, profiling panel (AID 1180).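 Further: RPMI8826 multiple myeloma cell line at 5000 cells per well; test concentration not given here.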 To be noted: higher = more signal.
For experiment [20], the target named is E3 ubiquitin-protein ligase XIAP (Homo sapiens) (UniProt P98170). Description: small molecules binding XIAP protein – biophysical, small-molecule microarray, fluorescence 635 nm, primary screen (AID 1181).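 Further: score merges 667 nm emission and signal to noise over triplicate slides.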 The conditions noted are these: higher = more signal.

Structures are written as SMILES. The source made the active and inactive calls. Unless noted, how the calls were made is not given here.

Sequence of E3 ubiquitin-protein ligase XIAP (Homo sapiens) (P98170 whole entry, looked up): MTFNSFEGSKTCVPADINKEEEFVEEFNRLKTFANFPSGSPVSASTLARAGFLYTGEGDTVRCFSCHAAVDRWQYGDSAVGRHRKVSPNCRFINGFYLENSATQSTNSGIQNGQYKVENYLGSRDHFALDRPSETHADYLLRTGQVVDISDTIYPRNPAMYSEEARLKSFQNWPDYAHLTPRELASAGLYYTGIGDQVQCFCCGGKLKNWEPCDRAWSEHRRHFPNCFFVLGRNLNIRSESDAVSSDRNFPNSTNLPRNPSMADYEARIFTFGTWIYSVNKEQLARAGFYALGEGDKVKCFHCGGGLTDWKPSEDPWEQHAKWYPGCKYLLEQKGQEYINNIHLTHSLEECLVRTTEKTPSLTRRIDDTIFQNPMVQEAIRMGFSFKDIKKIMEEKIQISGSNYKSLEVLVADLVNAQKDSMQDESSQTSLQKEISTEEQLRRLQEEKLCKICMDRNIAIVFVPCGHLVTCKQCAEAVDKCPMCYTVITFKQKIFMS
Sequence of Dihydroorotate dehydrogenase (quinone), mitochondrial (Plasmodium falciparum (isolate 3D7)) (Q08210 whole entry, looked up): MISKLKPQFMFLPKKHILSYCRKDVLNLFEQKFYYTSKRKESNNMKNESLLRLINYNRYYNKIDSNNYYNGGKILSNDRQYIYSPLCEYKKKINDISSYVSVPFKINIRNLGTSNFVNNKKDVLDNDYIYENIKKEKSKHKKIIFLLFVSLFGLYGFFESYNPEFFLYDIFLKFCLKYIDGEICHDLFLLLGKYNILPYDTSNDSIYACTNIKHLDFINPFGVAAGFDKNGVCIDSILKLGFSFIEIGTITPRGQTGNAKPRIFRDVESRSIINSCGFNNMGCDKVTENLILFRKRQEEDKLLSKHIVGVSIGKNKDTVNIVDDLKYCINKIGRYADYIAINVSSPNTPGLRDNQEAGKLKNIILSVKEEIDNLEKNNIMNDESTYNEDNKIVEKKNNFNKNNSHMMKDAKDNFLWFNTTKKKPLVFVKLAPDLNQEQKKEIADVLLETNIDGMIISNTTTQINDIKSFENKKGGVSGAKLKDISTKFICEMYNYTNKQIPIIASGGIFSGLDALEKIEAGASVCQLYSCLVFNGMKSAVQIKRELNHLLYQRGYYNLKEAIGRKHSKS

Regarding `CC(C)(C)N1CC=CC23O[C@@H]4/C=C\CCCOC(=O)C4[C@H]2C(=O)N(CCO)[C@@H]3C1=O` (stereo not given in full), the z-score in [1] is -0.612; in [2], 1.15; in [3] it was -0.664; in [4], 0.889; in experiment [5], -0.689; in [6], -0.388. Also, the z-score in experiment [7] was -0.79 (inactive); in experiment [8] it was -0.0669; in [9], 1.11; in experiment [10], -0.876 (inactive); in [11], -0.636; in [12], 0.0998 (inactive). In addition, the z-score was -0.0023 (inactive) in [13]; 0.18 (inactive) in experiment [15]; 0.338 (inactive) in experiment [16]; -0.599 (inactive) in experiment [17]; -0.814 (inactive) in experiment [18]; -0.053 in experiment [19]. Also, the composite z-score was -0.252 (inactive) in experiment [14] and -0.142 in [20].

Turning to `C=CCNC(=O)[C@H]1[C@@H]2C(=O)O[C@@H](c3ccccc3)[C@@H](c3ccccc3)N2[C@@H](c2ccc(O)cc2)[C@]12C(=O)N(C(=O)OCCOC)c1ccc(C#CCCO)cc12`, the z-score in experiment [1] was 1.07; in experiment [2], 0.482; in [3], 0.802; in experiment [4], -0.0589; in [5] it was 0.233; in experiment [6] it was 0.0998. The z-score was 0.541 (inactive) in experiment [7]; -1.07 in experiment [8]; 0.45 in experiment [9]; -0.319 (inactive) in [10]; -0.37 in experiment [11]; -0.385 (inactive) in experiment [12]. The z-score is 0.695 (inactive) in [13]; 0.104 (inactive) in experiment [15]; 0.681 (inactive) in experiment [16]; 0.261 (inactive) in experiment [17]; 0.69 (inactive) in [18]; 0.665 in [19]. For the same compound, the composite z-score in experiment [14] is 1.12 (inactive); in experiment [20] it was -0.272.

Take `CCCN1C(=O)[C@@]2(CCC(=O)OC(C)(C)C)N=C(c3ccc(OCCCO)cc3)O[C@H]2c2ccccc21`: the z-score is -1.32 in [1]; 1.24 in experiment [2]; -2.09 in [3]; -3.47 in experiment [4]; -4.43 in experiment [5]; 0.6 in [6]. Moreover, the z-score in experiment [7] is 2.43 (inactive); in [8], -1.26; in experiment [9], -0.421; in [10], -0.778 (inactive); in [11] it was 0.803; in experiment [12] it was -1 (inactive). Moreover, the z-score in experiment [13] was -1.86 (inactive); in experiment [15] it was 0.717 (inactive); in experiment [16], 0.992 (inactive); in experiment [17], 0.923 (inactive); in [18] it was 0.178 (inactive); in experiment [19], -3.16. The composite z-score is -0.0393 (inactive) in [14] and 0.0223 in [20].

Consider `CC(C)N1C(=O)C[C@@](C(=O)NCc2ccccc2)(c2ccc([N+](=O)[O-])cc2)[C@H]1c1ccc(CO)cc1`, for which the z-score in [1] was -0.508; in experiment [2] it was -0.749; in experiment [3] it was -0.113; in experiment [4] it was -0.0234; in experiment [5], -0.0746; in experiment [6], 0.924. Moreover, the z-score in [7] is 1.08 (inactive); in experiment [8], -0.744; in experiment [9], 0.301; in experiment [10], 0.0885 (inactive); in [11] it was 0.222; in [12], -0.228 (inactive). In addition, the z-score in experiment [13] was 0.0372 (inactive); in experiment [15], -0.0528 (inactive); in [16], 0.131 (inactive); in experiment [17], 0.531 (inactive); in [18] it was 1.23 (inactive); in experiment [19], 1.26. The composite z-score in [14] is 0.41 (inactive); in [20] it was -0.0543.

For `CN1C=C(C(=O)OCCS(C)(=O)=O)C(C(=O)OCCS(C)(=O)=O)=CC(CCCO)=CC1C1CC1` (stereo not given), the z-score in experiment [1] was -0.731; in experiment [2], 0.197; in experiment [3], 1.23; in [4], 0.509; in experiment [5], 0.535; in experiment [6], 0.838. Moreover, the z-score in [7] is 0.448 (inactive); in experiment [8], 0.326; in experiment [9] it was -1.09; in experiment [10] it was 0.129 (inactive); in experiment [11], 0.427; in experiment [12] it was -2.11 (inactive). For the same compound, the z-score is -0.16 (inactive) in experiment [13]; -0.353 (inactive) in experiment [15]; -0.558 (inactive) in experiment [16]; 1.38 (inactive) in [17]; 1.29 (inactive) in experiment [18]; 0.0101 in experiment [19]. For the same compound, the values for the composite z-score in experiment [14] and in experiment [20] were -1.23 (inactive) and -0.366, respectively.

Regarding `COc1ccc(C#Cc2ccc3c(c2)[C@]2(C(=O)N3)[C@H](C(=O)NC[C@H](O)c3ccccc3)[C@H]3C(=O)O[C@H](c4ccccc4)[C@H](c4ccccc4)N3[C@@H]2c2ccc(OCCO)cc2)cc1`, the z-score in experiment [1] was 0.415; in experiment [2] it was 1.17; in experiment [3], -0.425; in experiment [4], -1.82; in experiment [5], -1.07; in experiment [6], -1.51. The z-score in experiment [7] was 2.53 (inactive); in experiment [8], -1.04; in [9], -0.733; in [10], -0.171 (inactive); in experiment [11] it was -1.07; in experiment [12], 2.22 (inactive). Besides, the z-score in experiment [13] is -1.16 (inactive); in experiment [15], 2.55 (inactive); in experiment [16], 2.97 (inactive); in experiment [17], -0.34 (inactive); in experiment [18] it was -0.151 (inactive); in [19], -1.47. For the same compound, the composite z-score in experiment [14] is -0.0157 (inactive); in experiment [20], -0.125.

For `C=CCC(OC(C)=O)[C@@H]1[C@@H](N(Cc2ccc(-c3cccc(C(F)(F)F)c3)o2)C(=O)c2ccc(C)cc2)c2cc(OCCCO)ccc2N1C(=O)c1ccc(-c2ccccc2)cc1` (stereo not given in full), the z-score in experiment [1] was 1.18; in experiment [2] it was 0.345; in experiment [3], 1.65; in experiment [4], 1.02; in experiment [5], 0.657; in [6], 3.89. In addition, the z-score in [7] is -1.29 (inactive); in experiment [8] it was 0.866; in experiment [9], 0.112; in [10] it was -0.0211 (inactive); in experiment [11], 0.0024; in [12], -0.15 (inactive). Besides, the z-score was -0.936 (inactive) in [13]; 0.477 (inactive) in experiment [15]; 0.677 (inactive) in [16]; -0.456 (inactive) in experiment [17]; 0.0289 (inactive) in [18]; 0.525 in experiment [19]. The results for the composite z-score in experiment [14] and in experiment [20] were -0.23 (inactive) and -0.127, respectively.

For the compound `CCCCCCCCCCC(O)C1C=CC2C(=O)N(Cc3ccccc3)C(=O)C2N1n1cnnc1` (stereo not given), the z-score was -0.509 in experiment [1]; 0.381 in experiment [2]; -0.324 in experiment [3]; -0.514 in experiment [4]; -0.921 in experiment [5]; 0.015 in experiment [6]. In addition, the z-score in experiment [7] was -1.51 (inactive); in experiment [8] it was -0.0408; in experiment [9], -0.979; in [10], -0.929 (inactive); in experiment [11], -1.17; in experiment [12], -0.472 (inactive). Besides, the z-score in experiment [13] was -1.39 (inactive); in experiment [15], -0.541 (inactive); in experiment [16], -0.623 (inactive); in [17], -0.845 (inactive); in [18], -0.592 (inactive); in experiment [19] it was -1.15. For the same compound, the composite z-score is -1.2 (inactive) in experiment [14] and -0.0085 in [20].

Values taken from PubChem BioAssay.
